High-throughput results as filed in PubChem BioAssay.
HT1080 IDH1KD tx – toxicity to HT-1080 IDH1 knockdown cells (counter line); HT-1080 IDH1 knockdown viability, ATP luminescence, 48 h; Potency, µM (highest dose often 46.1 µM), inactives show at the top dose activity, negative = toxicity, usual class: cytotoxic; hit rate 2% among 360,000;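 note: 0% = DMSO wells and -100% = cell-free medium wells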
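Assay cells: HT-1080 with IDH1 knockdown, 750 per well, RPMI/5% FBS. Exposure: 48 h at 37 °C following 2 h pre-incubation. Read: CellTiter-Glo luminescence; fitted concentration-response, curve class assigned.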
TGFb inhibitor – TGF-b pathway inhibition; hit rate 1.2% among 410,000; Potency, µM (highest dose often 46.1 µM), without a hit: top-dose activity, negative = inhibition, most hits filed as inhibitors; HepG2 CAGA-GFP TGF-b/SMAD3 reporter, GFP fluorescence, 18 h; TGF-beta stimulated, 500 pg/mL final; note: % is set by controls: 0 for no effect and ±100 for the full control effect; nearly all actives have a fitted effect of over 65% in size
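TGF-beta reporter screen: HEPG2 CAGA-GFP, 1% FBS, 500 pg/mL TGF-beta final, 18 h; per-cell GFP summed per well; curves fitted and categorized by class.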
HT1080NT lethal – kills 2HG-producing HT-1080-NT fibrosarcoma cells; Potency, µM (doses to about 46.1 µM), for the others: at the highest dose activity, negative = less viability, hits mostly cytotoxic; HT-1080-NT fibrosarcoma viability, CellTiter-Glo ATP luminescence, 48 h; hit rate 1.6% among 360,000;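 note: NT is the 2HG producing partner of a matched IDH1 knockdown line; 0% = DMSO-treated cells and -100% = media-only wells without cells; nearly all actives have a fitted effect of over 55% in size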
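HT-1080-NT fibrosarcoma cells (2HG-overproducing), 750 cells/well in RPMI with 5% FBS, dosed after 2 h and incubated 48 h at 37C. CellTiter-Glo luminescence normalized to DMSO and no-cell wells; concentration-response curves fitted and classed.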
ATXN viability – viability counter-screen for ATXN expression inhibitors; AID 651635; Potency, µM (doses to about 56.7 µM), usual class: cytotoxic; S2 cells (HEK-293 line with an ATXN2-luciferase reporter) viability, CellTiter-Fluor protease fluorescence, 24 h; hit rate 0.49% among 400,000; note: nearly all actives have a fitted effect of over 40% in size
HepG2 viability – counter-screen for TGF-b inhibitors: cytotoxicity in HepG2 cells. Potency, µM (titrated, usually from 46.1 µM), inactives show at the highest dose activity change, negative = cytotoxicity, most hits filed as cytotoxic. hit rate 0.76% among 410,000. HepG2 CAGA-GFP viability, ATP luminescence, 18 h. AID 588856
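CellTiter-Glo luminescence gave cytotoxicity after 18 hours at 37 degrees C. The cells were HepG2 CAGA-GFP in 1% FBS DMEM, stimulated with 500 pg/mL TGF-beta after compound addition. %Activity was normalised to no-cell wells (complete cell-killing) and DMSO (no toxicity), and curves were fitted and classified.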
ATXN2 expr inh – ATXN2 expression inhibition. Potency, µM (titrated, usually from 57 µM), for the others: at the top dose activity change, negative = inhibition, actives largely listed as inhibitors. HEK-293 ATXN2-luciferase reporter, luminescence, 24 h. hit rate 0.72% among 360,000; note: % is set by controls: 0 for no effect and ±100 for the full control effect; nearly all actives have a fitted effect of over 55% in size
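qHTS (up to 57 uM final) was run with 24 h compound exposure of reporter cells at 37 °C. Each well was multiplexed: SteadyGlo luminescence measured ATXN2-luciferase expression after a fluorogenic Gly-Phe-AFC viability readout (25 uM final).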
Active calls of the source: *; i = inactive; u = inconclusive; x = no result given; ! = not active in a repeat; [ ] = another dose, or the depositor's remark. An excerpt weighted towards active compounds, which were near 3.8% of everything screened. Calls come from the whole dose curve; as a rule, active = well fitted curve in the direction sought with a large enough effect; inconclusive = small, poorly fitted or top-dose-only effect, or another doubt; inactive = no such curve, though single readings can be large; an effect the other way counts as inactive or inconclusive. Potency is the fitted concentration of half-maximal effect.

SMILES	HT1080 IDH1KD tx	TGFb inhibitor	HT1080NT lethal	ATXN viability	HepG2 viability	ATXN2 expr inh
Cc1ccc(-c2[nH]ncc2/C=N/n2c(COc3ccccc3C)nc3ccccc3c2=O)cc1	u	12.6µM*	u	x	5.62µM*	28.2µM*
CCSc1nc(=O)c2c(n1C)NC(=O)CC2c1ccc(O)cc1OC (configuration not stated)	x	-7.5%	x	i	-4.2%	12.6%
O=C(C[n+]1cccc(Br)c1)c1cc(Cl)ccc1Cl	x	-6.7%	x	x	-13.4%	x
Cc1cccc(OCC(O)Cn2c(=N)n(Cc3ccccc3)c3ccccc32)c1 (configuration not stated)	-18.1%	u	-1.2%	i	-71.4%	x
Cn1cc(CN2CCCC(C(=O)Nc3cccc(-c4cc5ccccc5[nH]4)c3)C2)cn1 (configuration not stated)	29.1µM*	u	u	i	-34.3%	-37.8%
Oc1c(CN2CCOCC2)ccc2ccccc12	-14.2%	0.7%	-8.3%	i	-1.3%	2.7%
Cc1ccc(/C=C/C(=O)N2CCN(S(=O)(=O)c3c(C)c(C)cc(C)c3C)CC2)o1	u	u	-20.2%	i	-44.2%	2.9%
Cc1[nH][nH]c(=O)c1C(c1c(C)[nH][nH]c1=O)c1cn(Cc2ccc(Cl)c(Cl)c2)c2ccccc12	u	12.6µM*	-20.1%	u	-18.9%	u
CC(C)c1ccc(-c2nnn(CCC(=O)O)n2)cc1	1.5%	0.0%	0.6%	i	-2.3%	0.562µM*
NS(=O)(=O)c1ccc(N/N=C/c2cn(-c3ccccc3)nc2-c2cccs2)c([N+](=O)[O-])c1	7.31µM*	u	u	u	-61.3%	u
Cc1ccc2c(c1)c(C)c(C)n2CC(O)Cn1nc(C)c(Br)c1C (configuration not stated)	u	u	16.4µM*	u	15.8µM*	u
COc1ccc(-c2cc(C(F)(F)F)nc(S(=O)(=O)CCCC(=O)Nc3cc(C)on3)n2)cc1OC	20.6µM*	u	16.4µM*	u	-108.9%	u
Cc1cc(N2CCN(Cc3nc(-c4ccc(Cl)cc4)oc3C)CC2)cc(C)n1	20.6µM*	u	20.6µM*	i	-29.5%	u
CCCCNC(=O)C[C@@H]1C[C@@]2(C(=O)OC)CCCCC=C2N(Cc2ccc(Cl)cc2Cl)C1=O	-19.0%	x	u	31.6µM*	x	u
Cc1ccc(NS(=O)(=O)c2c(C(=O)N3CCC(C)CC3)c(C)n(C)c2C)cc1Cl	x	-23.7%	x	x	-5.2%	x
CC(C)N(C(=O)[C@H]1CC(CC(=O)NCc2cccc(C(F)(F)F)c2)C(=O)N2CCc3c([nH]c4ccccc34)[C@]12C)C(C)C (some centres not stated)	1.6%	12.6µM*	1.2%	x	-91.9%	u
CN(C)CCC(=O)c1cccc(Br)c1	-7.5%	14.1µM*	-17.0%	u	11.2µM*	x
C[n+]1ccnc2ccccc21	x	5.01µM*	x	x	-104.9%	x
Cc1cccc(CC(Cc2nc3ccccc3[nH]2)c2nc3ccccc3[nH]2)c1 (configuration not stated)	25.9µM*	u	18.4µM*	u	-20.5%	u
CC(C)(C)OC(=O)N1CCC(c2c(C(=O)NCc3ccccn3)cnn2-c2ccccc2)CC1	x	0.0%	x	x	-15.7%	x
Cc1nc(-c2ccc(C(=O)Nc3ccc(F)cc3)cc2)cs1	-2.7%	0.6%	-22.3%	i	-26.6%	59.3%[11.3 µM]
Cc1ncc2c(c1CNC(=O)c1ccccc1F)CCN(C(=O)c1ccccc1-n1cccn1)C2	x	x	x	i	x	x
CCOc1ccccc1NC(=O)c1cc2cc(C)ccc2n1C	x	4.0%	x	i	-6.3%	13.4%
Nc1nnnn1/N=C/c1ccc(O)cc1	17.7%	1.5%	16.5%	i	1.9%	0.3%
O=C(Nc1ncccn1)c1ccc([N+](=O)[O-])o1	u	u	u	i	-46.9%	-17.0%
SMILES	HT1080 IDH1KD tx	TGFb inhibitor	HT1080NT lethal	ATXN viability	HepG2 viability	ATXN2 expr inh
Cc1cccc(NC(=S)NCCC(c2ccccc2)c2ccccc2)c1	-8.4%	11.2µM*	-2.2%	i	-22.5%	-0.6%
Cc1c(C(=O)NCC(C)(C)CN(C)C)cnn1-c1nccc(-c2ccccc2F)n1	x	x	x	i	x	x
COc1ccccc1/C=C/c1ccc2ccccc2n1	x	-11.6%	x	x	-30.8%	x
Cc1cccc(OCc2n(CC(=O)OC3CC(C)CCC3C(C)C)c3ccccc3[n+]2C)c1 (configuration not stated)	8.2µM*	15.8µM*	18.4µM*	x	20µM*	u
COc1ccc2nc(SCC(=O)NC3CCCC3)c(C)cc2c1	5.8µM*	u	u	i	0.1%	-21.7%
Nc1ccccc1Nc1ccccc1	-8.2%	u	-2.9%	i	20µM*	-1.9%
N=c1c(S(=O)(=O)c2ccc(Br)cc2)cc2c(=O)n3ccccc3nc2n1Cc1ccco1	-2.0%	7.94µM*	-5.5%	x	-64.2%	x
COc1ccc(-c2noc(CSc3nnc(Cc4ccccc4)n3-c3ccc(F)cc3)n2)cc1	x	15.8µM*	x	x	-36.4%	u
CCN1CCCC1CNC(=O)c1ccc2c(c1)NC(=O)/C(=C\c1ccc(C)cc1)S2 (configuration not stated)	0.0%	u	u	x	15.8µM*	x
COc1ccccc1/C=N/NC(=O)c1cc2c(OC)c(OC)ccc2[nH]1	4.11µM*	-10.3%	7.31µM*	u	-1.8%	x
CS(=O)(=O)N(CC(=O)N1CCN(c2cccc(Cl)c2)CC1)C1CCCCC1	-0.7%	-5.6%	-0.9%	i	-1.7%	-0.8%
COc1ccc2nc3cc(Cl)ccc3c(Nc3cc(C(C)C)c(O)cc3C)c2c1	u	u	20.6µM*	u	-69.7%	u
CS(=O)(=O)c1ccc(Sc2nc3ccccc3s2)c([N+](=O)[O-])c1	20.6µM*	u	-9.8%	u	-38.7%	u
CCN(Cc1ccccc1)S(=O)(=O)c1ccc(C(=O)N(CCCN(C)C)c2nc3c(C)c(C)ccc3s2)cc1	18.4µM*	u	u	u	-102.5%	0.0%
N#CCC(=O)N/N=C/c1ccc(Cl)cc1	0.3%	21.2%	-11.5%	i	36.5%	14.4%
Cc1ccc(NC(=S)NNc2ncc(C(F)(F)F)cc2Cl)c(C)c1	u	u	u	i	-31.9%	-30.6%
